# Screens as filed in PubChem BioAssay.
# Compounds with a hit are over-represented: about 2.7% of the library has one in this group of screens.
# HSP90 refold inh = HSP90 inhibitors, primary screen, cell lysate, luminescence | 0.91% of 290,000 active | Rabbit reticulocyte lysate, luciferase refolding luminescence, 3 h | inhibition, % at 5.6 µM | Heat shock protein HSP 90 (rabbit reticulocyte lysate; luciferase refolding);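 active means inhibition above the screen-wide mean plus 3 SD, computed separately per campaign, cut at about 16% in these data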;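 further: 0% = DMSO wells and 100% = 60 µM geldanamycin wells; inhibitors lower the luminescence because luciferase stays unfolded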
# SENP8 block-1 = SENP8 protease inhibitors, primary screen, biochemical, luminescence; 1.2% of 330,000 active; inhibition, % at 10 µM; purified SENP8, Z-RLRGG-aminoluciferin cleavage; Sentrin-specific protease 8 (Homo sapiens), Q96LD8; in the data active means inhibition above about 50%
# SENP6 block = SENP6 protease inhibitors, primary screen, biochemical, luminescence, uHTS | inhibition, % at 10 µM | Recombinant SENP6 catalytic domain, aminoluciferin luminescence | Sentrin-specific protease 6 (Homo sapiens), Q9GZR1 | AID 2599, 2010 | 1.8% of 330,000 active;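 active means inhibition above about 50% at the single tested dose, limit read from the data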;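 further: plate controls were DMSO wells with enzyme for no effect and DMSO wells lacking enzyme for full effect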
# SENP8 block-2 = human SENP8 protease inhibitors, primary screen, biochemical, fluorescence, Nedd8 protein substrate, uHTS | inhibition, % at 20 µM | 0.64% of 360,000 active | recombinant SENP8; in the data active means inhibition mostly above about 40%, no sharp cut-off; inactive means mostly below about 27%
# SENP7 inh = SENP7 protease inhibitors, primary screen, biochemical, luminescence, uHTS; Sentrin-specific protease 7 (Homo sapiens), Q9BQF6; recombinant SENP7, Z-RLRGG-aminoluciferin luminescence, 40 min; AID 434973, 2010; inhibition, % at 5 µM; 1.5% of 330,000 active;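 active means inhibition above about 50% at the single test dose, limit read from the data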;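 further: plate controls were DMSO with enzyme for no effect and no enzyme buffer wells for full effect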
# Target sequence (Q9BQF6 706-1050 limits assumed): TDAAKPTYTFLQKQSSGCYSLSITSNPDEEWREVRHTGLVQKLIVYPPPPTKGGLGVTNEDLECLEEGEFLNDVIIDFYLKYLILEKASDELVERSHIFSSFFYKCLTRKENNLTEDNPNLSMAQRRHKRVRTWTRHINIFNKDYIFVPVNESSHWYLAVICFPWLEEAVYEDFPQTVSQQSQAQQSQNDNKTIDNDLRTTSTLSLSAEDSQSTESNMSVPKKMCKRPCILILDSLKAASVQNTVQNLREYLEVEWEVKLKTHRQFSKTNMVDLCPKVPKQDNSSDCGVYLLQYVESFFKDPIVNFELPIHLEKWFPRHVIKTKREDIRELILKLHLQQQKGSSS
# SENP8 conf = SENP8 protease inhibitors, retest, confirmation, biochemical, luminescence, single concentration. shares compounds with SENP7 inh. 40% of 6,200 active. Recombinant SENP8, Z-RLRGG-aminoluciferin luminescence, 60 min. inhibition, % at 12.5 µM;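 active means mean inhibition across replicates above about 50%, limit read from the data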
# SENP6 confirm = SENP6 protease inhibitors, confirmation, biochemical, luminescence, single concentration. recombinant SENP6, Z-RLRGG-aminoluciferin luminescence. AID 488915, 2010. 58% of 6,200 active. shares compounds with SENP7 inh. inhibition, % at 12.5 µM
# SENP7 confirm = SENP7 protease inhibitors, retest, confirmation, biochemical, luminescence, single concentration; shares compounds with SENP7 inh; recombinant SENP7, Z-RLRGG-aminoluciferin luminescence, 40 min; inhibition, % at 12.5 µM; 69% of 6,200 active
# Casp3 select = caspase-3 protease inhibitors, confirmation, selectivity assay for SENP inhibitor project, biochemical, single concentration; shares compounds with SENP7 inh; purified caspase-3, Z-DEVD-aminoluciferin luminescence, 60 min; inhibition, % at 12.5 µM; 60% of 6,200 active;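 active means mean inhibition above about 50%, limit read from the data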;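 further: plate controls were enzyme with DMSO for no effect and wells without caspase-3 for full effect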
# Luc interf = counter-screen for SENP inhibitors: luminescence interference | Pre-incubated SENP8/Z-RLRGG-aminoluciferin, luciferase luminescence interference | 39% of 6,200 active | inhibition, % at 12.5 µM | AID 488919 | shares compounds with SENP7 inh;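 active means mean inhibition above about 50% when retested at one dose, limit read from the data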;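 further: plate controls were DMSO wells with completed reaction for no effect and substrate without enzyme for full effect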
# Numbers without * were called inactive; i = inactive; . = no result given.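 How the source made its calls, unless noted: active means mean inhibition above about 50% in the one-dose retest (limit read from the data); inactive means the rest.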
SMILES,HSP90 refold inh,SENP8 block-1,SENP6 block,SENP8 block-2,SENP7 inh,SENP8 conf,SENP6 confirm,SENP7 confirm,Casp3 select,Luc interf
Cc1ccc(S(=O)(=O)CCC(=O)OCC(=O)NCC(=O)Nc2cccc(C)c2C)cc1,1,4,3,9,-5,.,.,.,.,.
Brc1ccc(OCCN2CCOCC2)cc1,-4,3,22,5,-2,.,.,.,.,.
O=C(/C(C=Nc1ccc(F)cc1)=C(/O)c1ccco1)C(F)(F)F,-3,47,77*,-117,79*,-2,4,12,36,29
CCOC(=O)CSC1=NC(=O)/C(=C/c2ccc(OC)cc2)S1,-3,33,77*,12,29,7,5,5,27,30
N=C1S/C(=C\c2ccco2)C(=O)N1c1nccs1,2,53*,58*,14,-6,-14,-1,23,31,2
CN(C)S(=O)(=O)Oc1ccc(C(=O)Nc2cccc(Cl)c2)cc1,-2,70*,58*,12,75*,83*,82*,96*,63*,72*
CN(c1cccc(Cl)c1)S(=O)(=O)c1cccc(C(=O)Nc2nc3ccccc3[nH]2)c1,4,3,-5,-65,4,.,.,.,.,.
CC(=O)Nc1nc2ccc(-c3nc4ccccc4o3)cc2s1,-2,24,-2,-495,64*,20,16,20,12,-3
CC1=C(c2ccccc2)C=NNCC1=O,.,.,.,7,.,.,.,.,.,.
O=S(=O)(Cc1ccccc1)c1ccccc1-c1nnc(-c2ccccc2)o1,4,-3,-26,23,1,.,.,.,.,.
C=CCN(C(=O)CN1CCOCC1)c1nc(C)c(-c2ccccc2)s1,7,-3,-14,18,-2,.,.,.,.,.
Cc1cc(C(=O)Nc2ccc(OCc3ccccc3)cc2)c(C)o1,-5,94*,101*,18,99*,74*,96*,101*,95*,64*
N#C/C(=N\Nc1ccc(F)cc1)C(=O)C1CC1,1,3,9,38,-9,.,.,.,.,.
Clc1ccccc1Cn1nc(-c2ccccc2)nc1-c1ccccc1,1,-13,-7,20,0,.,.,.,.,.
O=C(CC1Nc2cccc3cccc(c23)NC1=O)Nc1ccc(F)cc1 (configuration not stated),2,60*,87*,-68,43,-13,-6,-10,2,-1
O=S(=O)(O)c1ccc(N=Nc2ccccc2)cc1,0,52*,67*,26,51*,-6,36,71*,76*,53*
Cc1cnc(NC(=O)c2cc3ccccc3o2)s1,38*,55*,68*,-18,75*,38,31,61*,51*,36
COc1ccccc1NC(=O)c1cc2ccc(O)cc2o/c1=N\O,2,94*,95*,i,95*,8,99*,103*,92*,52*
Cc1nn(-c2ccccc2)c(C)c1C(=O)OCC(=O)Nc1ccccc1,.,75*,83*,-1,81*,77*,76*,94*,83*,74*
Cc1ccc(S(=O)(=O)/N=C(/c2ccccc2)N2CCOCC2)c(C)c1,-3,-8,0,1,3,.,.,.,.,.
O=C(O)CCN1C(=O)/C(=C\c2ccncc2)SC1=S,2,13,13,14,-1,.,.,.,.,.
